Read-out in assay [1]: C-C motif chemokine 2 (Homo sapiens) (UniProt P13500)
The experiment in a line: BSK_KF3CT_MCP1: BioMAP Diversity Plus: KF3CT Assay for Monocyte Chemoattractant Protein 1 (MCP1/CCL2) Biomarker Activity (AID 2283073). The conditions noted are these: primary human keratinocytes with fibroblasts; actives raise or lower the signal. In outline:
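Human keratinocyte plus foreskin fibroblast primary co-culture exposed to chemical for 24 h. MCP-1 levels measured by ELISA. Bidirectional curve fitting relative to DMSO negative control as baseline.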

Read-out in assay [2]: Matrix Metallopeptidase 9 (MMP9), MMP9 (gene 4318)
The experiment in a line: BSK_KF3CT_MMP9: BioMAP Diversity Plus: KF3CT Assay for Matrix Metallopeptidase 9 (MMP9) Biomarker Activity (AID 2283074).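 As to AC50: MMP9 protein level quantified by ELISA in the co-culture.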 The conditions noted are these: primary human keratinocytes with fibroblasts; actives raise or lower the signal. Summed up: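 Keratinocyte plus foreskin fibroblast human primary skin co-culture was dosed with chemical and MMP-9 was quantified by ELISA 24 h later. Bidirectional curve fitting used DMSO as negative control and activity baseline.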

Read-out in assay [3]: urokinase plasminogen activator (uPA), PLAU (gene 5328)
Briefly: BSK_KF3CT_uPA: BioMAP Diversity Plus: KF3CT Assay for urokinase plasminogen activator (uPA) Biomarker Activity (AID 2283075). The conditions noted are these: primary human keratinocytes with fibroblasts; actives raise or lower the signal. Summed up:
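Human keratinocyte plus foreskin fibroblast primary co-culture exposed to chemical for 24 h. uPA levels were quantified by ELISA, and activity was fitted bidirectionally against a DMSO negative-control baseline.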

Read-out in assay [4]: E-selectin (Homo sapiens) (UniProt P16581)
The experiment in a line: BSK_LPS_Eselectin: BioMAP Diversity Plus: LPS Assay for Eselectin Biomarker Activity (AID 2283077). The conditions noted are these: primary human HUVEC with PBMC; actives raise or lower the signal. Summed up: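 Human umbilical vein endothelial cells co-cultured with peripheral blood mononuclear cells under LPS stimulation; E-selectin measured by ELISA 24 h after chemical dosing. Activity fitted bidirectionally against DMSO as negative control and baseline.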

Read-out in assay [5]: Interleukin-8 (IL8), CXCL8 (gene 3576)
The experiment in a line: BSK_LPS_IL8: BioMAP Diversity Plus: LPS Assay for Interleukin-8 (IL8) Biomarker Activity (AID 2283078). The conditions noted are these: primary human HUVEC with PBMC; actives raise or lower the signal. In outline: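 Human umbilical vein endothelial cells co-cultured with PBMC were stimulated with LPS; IL-8 levels were measured by ELISA 24 h after chemical dosing. Activity was fitted bidirectionally against DMSO as negative control and baseline.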

Assay [6] is described as follows: BSK_LPS_SRB: Viability Assessment in the BioMAP Diversity Plus: LPS Assay (AID 2283079).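 Also: total protein by sulforhodamine B absorbance as a cytotoxicity measure; measured one day after compound addition; fitted in both directions against DMSO so loss or gain of signal counts.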 The conditions noted are these: primary human HUVEC with PBMC. Summed up:
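Human umbilical vein endothelial cells co-cultured with PBMC (LPS system) were dosed for 24 h. Total protein was stained with 0.1% sulforhodamine B after 10% TCA fixation, read at 560 nm, and fitted bidirectionally against DMSO baseline.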

Read-out in assay [7]: Interleukin-1 alpha (IL1a), IL1A (gene 3552)
Briefly: BSK_LPS_IL1a: BioMAP Diversity Plus: LPS Assay for Interleukin-1 alpha (IL1a) Biomarker Activity (AID 2283080). The conditions noted are these: primary human HUVEC with PBMC; actives raise or lower the signal. Summed up: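 Human umbilical vein endothelial cells co-cultured with peripheral blood mononuclear cells were LPS-stimulated and exposed to test chemicals for 24 h. IL-1 alpha was quantified by ELISA, with bidirectional curve fitting against DMSO as the negative control and baseline.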

Read-out in assay [8]: Monocyte Chemoattractant Protein-1 (MCP1), CCL2 (gene 6347)
The experiment in a line: BSK_LPS_MCP1: BioMAP Diversity Plus: LPS Assay for Monocyte Chemoattractant Protein-1 (MCP1) Biomarker Activity (AID 2283081).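 Also: co-culture stimulated with LPS; secreted MCP-1 protein quantified by ELISA in culture supernatant.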 The note with it: primary human HUVEC with PBMC; actives raise or lower the signal. Summed up:
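HUVEC plus PBMC co-culture (human primary cells, LPS system) exposed to test chemical for 24 h; MCP-1 measured by ELISA. Bidirectional curve fitting against DMSO baseline; parallel SRB total-protein staining flags overt cytotoxicity.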

Assay [9] is described as follows: BSK_LPS_PGE2: BioMAP Diversity Plus: LPS Assay for Prostaglandin E2 (PGE2) Biomarker Activity (AID 2283082). The conditions noted are these: primary human HUVEC with PBMC; actives raise or lower the signal. In outline:
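LPS-activated HUVEC/PBMC co-culture; cmpd dosed, 24 h; PGE2 by ELISA; bidirectional fit vs DMSO; SRB (0.1%, TCA-fixed, 560 nm) in parallel plates for overt cytotox.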

Read-out in assay [10]: Macrophage colony-stimulating factor (MCSF), CSF1 (gene 1435)
Briefly: BSK_LPS_MCSF: BioMAP Diversity Plus: LPS Assay for Macrophage colony-stimulating factor (MCSF) Biomarker Activity (AID 2283083). The note with it: primary human HUVEC with PBMC; actives raise or lower the signal. Summed up:
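Human umbilical vein endothelial cells co-cultured with peripheral blood mononuclear cells were exposed to compound for 24 h. M-CSF levels were measured by ELISA, and bidirectional curve fitting used DMSO as the negative control and baseline.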

Read-out in assay [11]: Tissue Factor, F3 (gene 2152)
Briefly: BSK_LPS_TissueFactor: BioMAP Diversity Plus: LPS Assay for Tissue Factor Biomarker Activity (AID 2283084). The conditions noted are these: primary human HUVEC with PBMC; actives raise or lower the signal. In outline: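 Human umbilical vein endothelial cells co-cultured with peripheral blood mononuclear cells were dosed and stimulated with LPS. Cell-surface CD142 was quantified by ELISA at 24 h. Activity was fitted bidirectionally against DMSO baseline.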

Read-out in assay [12]: Tumor necrosis factor (Homo sapiens) (UniProt P01375)
Briefly: BSK_LPS_TNFa: BioMAP Diversity Plus: LPS Assay for Tumour Necrosis Factor alpha (TNFa) Biomarker Activity (AID 2283085). The note with it: primary human HUVEC with PBMC; actives raise or lower the signal. Summed up:
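Read-out is ELISA of TNFa in primary human endothelial cell–PBMC co-cultures at 24 h after compound. Activity in either direction was fitted against DMSO.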

Read-out in assay [13]: CD40, CD40 (gene 958)
The experiment in a line: BSK_SAg_CD40: BioMAP Diversity Plus: SAg Assay for CD40 Biomarker Activity (AID 2283088). The conditions noted are these: primary human HUVEC with PBMC; actives raise or lower the signal. Summed up:
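Human umbilical vein endothelial cells co-cultured with PBMC; CD40 levels measured by ELISA with fluorescence read-out 24 h after chemical dosing. Gain or loss of signal fitted bidirectionally against DMSO baseline.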

Read-out in assay [14]: CD69, CD69 (gene 969)
Briefly: BSK_SAg_CD69: BioMAP Diversity Plus: SAg Assay for CD69 Biomarker Activity (AID 2283089).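 As to AC50: cell surface CD69 protein quantified by ELISA with fluorescence detection.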 The note with it: primary human HUVEC with PBMC; actives raise or lower the signal. Summed up:
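Endothelial/PBMC co-culture; chemical added; 24 h incubation; CD69 ELISA with fluorescence detection; bidirectional fit vs DMSO.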

Read-out in assay [15]: Monocyte Chemoattractant Protein-1 (MCP1), CCL2 (gene 6347)
The experiment in a line: BSK_SAg_MCP1: BioMAP Diversity Plus: SAg Assay for Monocyte Chemoattractant Protein-1 (MCP1) Biomarker Activity (AID 2283090). The conditions noted are these: primary human HUVEC with PBMC; actives raise or lower the signal. Summed up: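 MCP-1 levels in the endothelial–PBMC SAg co-culture were quantified by ELISA at 24 h post-dosing; both increases and decreases versus DMSO scored. Cytotoxicity monitored by SRB total protein in parallel cultures.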

Read-out in assay [16]: E-selectin (Homo sapiens) (UniProt P16581)
Briefly: BSK_SAg_Eselectin: BioMAP Diversity Plus: SAg Assay for Eselectin Biomarker Activity (AID 2283091). The note with it: primary human HUVEC with PBMC; actives raise or lower the signal. Summed up:
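HUVEC co-cultured with PBMC, compound dosed then read at 24 h; E-selectin measured by ELISA. Activity fitted bidirectionally against DMSO as negative control and baseline.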

Read-out in assay [17]: CD40, CD40 (gene 958)
The experiment in a line: BSK_LPS_CD40: BioMAP Diversity Plus: LPS Assay for CD40 Biomarker Activity (AID 2283076). The note with it: primary human HUVEC with PBMC; actives raise or lower the signal. Summed up: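 Primary human umbilical vein endothelial cells co-cultured with peripheral blood mononuclear cells, LPS-stimulated, were dosed with chemical and read 24 h later. CD40 levels were measured by ELISA and fitted bidirectionally against DMSO as negative control and baseline.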

Read-out in assay [18]: Vascular cell adhesion molecule 1 (VCAM1), VCAM1 (gene 7412)
Briefly: BSK_LPS_VCAM1: BioMAP Diversity Plus: LPS Assay for Vascular cell adhesion molecule 1 (VCAM1) Biomarker Activity (AID 2283086). The conditions noted are these: primary human HUVEC with PBMC; actives raise or lower the signal. Summed up: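 HUVEC + PBMC co-culture, LPS system; compound 24 h; VCAM-1 by ELISA; bidirectional fit vs DMSO control; parallel SRB (0.1%, TCA-fixed, 560 nm) for cytotoxicity.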

The source made the active and inactive calls. The calls were made as follows: active = hit-call score of the fitted dose curve at least 0.9, where 1 is the maximum; inactive = score below 0.9.

The term AC50 denotes the midpoint of the concentration-response curve, whichever way the signal moves.

Sequence of Tumor necrosis factor (Homo sapiens) (P01375 whole entry, looked up): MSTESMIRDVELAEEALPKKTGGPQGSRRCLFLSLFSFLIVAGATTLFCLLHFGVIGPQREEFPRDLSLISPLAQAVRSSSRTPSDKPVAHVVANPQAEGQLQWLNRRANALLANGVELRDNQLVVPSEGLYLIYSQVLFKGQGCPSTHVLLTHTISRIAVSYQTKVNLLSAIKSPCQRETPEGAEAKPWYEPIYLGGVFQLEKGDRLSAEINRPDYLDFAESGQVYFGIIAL
Sequence of E-selectin (Homo sapiens) (P16581 whole entry, looked up): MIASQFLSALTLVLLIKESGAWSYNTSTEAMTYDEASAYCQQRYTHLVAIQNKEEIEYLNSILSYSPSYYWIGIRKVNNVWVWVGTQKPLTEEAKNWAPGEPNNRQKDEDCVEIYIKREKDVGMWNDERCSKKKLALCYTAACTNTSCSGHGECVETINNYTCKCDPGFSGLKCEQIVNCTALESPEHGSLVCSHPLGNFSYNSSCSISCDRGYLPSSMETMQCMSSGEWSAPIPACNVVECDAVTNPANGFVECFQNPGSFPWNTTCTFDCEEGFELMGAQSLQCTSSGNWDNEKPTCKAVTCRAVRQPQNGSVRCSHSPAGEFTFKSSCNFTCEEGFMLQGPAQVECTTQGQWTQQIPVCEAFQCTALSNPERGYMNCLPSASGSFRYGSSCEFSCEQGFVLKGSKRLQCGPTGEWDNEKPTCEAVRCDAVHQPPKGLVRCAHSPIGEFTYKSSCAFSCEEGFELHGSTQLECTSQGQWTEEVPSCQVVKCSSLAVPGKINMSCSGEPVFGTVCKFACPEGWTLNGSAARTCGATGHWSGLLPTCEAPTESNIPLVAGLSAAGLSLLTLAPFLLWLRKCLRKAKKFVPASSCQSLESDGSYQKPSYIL

As for `C[C@]12CC[C@@H]3c4ccc(O)cc4CC[C@H]3[C@@H]1CC[C@H]2O`, the outcome in [1], in assay [2], in assay [3], in assay [4], in assay [5] and in [7] was inactive. In addition, the result in [9], in assay [11], in [12], in [13], in assay [14] and in assay [16] was inactive. Moreover, the AC50 in assay [6] was 9.95 µM (active); in assay [8], 14.1 µM (active); in assay [10], 8.61 µM (active); in assay [15], 15.4 µM (active).
`Cc1cc(F)ccc1-c1cc(N2CC[C@@H](O)[C@H]2CO)ncc1N(C)C(=O)C(C)(C)c1cc(C(F)(F)F)cc(C(F)(F)F)c1`: the AC50 was 14.9 µM (active) in [1]; 12.3 µM (active) in assay [2]; 12.7 µM (active) in [3]; 8.65 µM (active) in assay [17]; 11.3 µM (active) in [4]; 10.8 µM (active) in [5]. The AC50 in assay [6] was 11.3 µM (active); in assay [7] it was 9.95 µM (active); in [8], 10.8 µM (active); in assay [10] it was 10.8 µM (active); in assay [11], 12.9 µM (active); in assay [12], 10.7 µM (active). For the same compound, the AC50 in [18] was 11.2 µM (active); in assay [13], 9.9 µM (active); in assay [14] it was 10.5 µM (active); in assay [15] it was 10.3 µM (active); in assay [16], 10.2 µM (active). In [9], the result was inactive.
For the compound `CC(C)(C)c1csc(-c2cc3cc(OCc4ccccc4CC(=O)O)ccc3o2)n1`, the AC50 was 20 µM (active) in [1]; 13.7 µM (active) in assay [2]; 20.7 µM (active) in assay [3]; 20.7 µM (active) in assay [17]; 30.9 µM (active) in assay [4]; 20.9 µM (active) in [6]. The AC50 is 20.5 µM (active) in assay [7]; 22.6 µM (active) in assay [8]; 27.2 µM (active) in assay [10]; 17.7 µM (active) in assay [12]; 18.8 µM (active) in assay [18]; 19.1 µM (active) in assay [13]. In addition, the AC50 in assay [14] is 19.8 µM (active); in assay [15], 29.9 µM (active); in [16], 32.1 µM (active). The result in assay [5], in assay [9] and in assay [11] was inactive.

Values taken from PubChem BioAssay (EPA / NIEHS).
